Data from ChEMBL document CHEMBL2218924, “A broad activity screen in support of a chemogenomic map for kinase signalling research and drug discovery” (Biochem J, 2013).

Assays:
[1] = target: T1, Rhodopsin kinase GRK7 (Homo sapiens) (UniProt Q8WTQ7); settings: at 10 µM
T1 sequence (whole entry): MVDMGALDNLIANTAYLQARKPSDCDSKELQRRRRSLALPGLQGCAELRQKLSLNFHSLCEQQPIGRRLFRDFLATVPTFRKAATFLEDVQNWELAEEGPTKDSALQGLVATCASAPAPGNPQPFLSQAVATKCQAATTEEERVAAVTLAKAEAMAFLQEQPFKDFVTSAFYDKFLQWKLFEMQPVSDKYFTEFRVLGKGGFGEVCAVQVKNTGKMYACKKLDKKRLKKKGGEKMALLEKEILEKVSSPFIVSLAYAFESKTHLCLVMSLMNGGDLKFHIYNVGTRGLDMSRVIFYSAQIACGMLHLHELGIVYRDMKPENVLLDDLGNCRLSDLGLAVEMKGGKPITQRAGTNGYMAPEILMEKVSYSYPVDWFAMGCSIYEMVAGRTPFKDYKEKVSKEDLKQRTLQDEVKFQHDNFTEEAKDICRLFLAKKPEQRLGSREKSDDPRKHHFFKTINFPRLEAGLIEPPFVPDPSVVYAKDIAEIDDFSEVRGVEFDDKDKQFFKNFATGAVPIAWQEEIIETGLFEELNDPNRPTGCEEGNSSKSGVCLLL

[2] = target: Glycogen synthase kinase-3 alpha (Homo sapiens) (UniProt P49840); settings: at 1 µM
[3] = target: Glycogen synthase kinase-3 alpha (Homo sapiens) (UniProt P49840); settings: at 10 µM
[4] = target: Glycogen synthase kinase-3 beta (Homo sapiens) (UniProt P49841); settings: at 1 µM
[5] = target: Glycogen synthase kinase-3 beta (Homo sapiens) (UniProt P49841); settings: at 10 µM
[6] = target: Homeodomain-interacting protein kinase 1 (Homo sapiens) (UniProt Q86Z02); settings: at 1 µM
[7] = target: Homeodomain-interacting protein kinase 1 (Homo sapiens) (UniProt Q86Z02); settings: at 10 µM
[8] = target: Homeodomain-interacting protein kinase 2 (Homo sapiens) (UniProt Q9H2X6); settings: at 1 µM
[9] = target: Homeodomain-interacting protein kinase 2 (Homo sapiens) (UniProt Q9H2X6); settings: at 10 µM
[10] = target: Homeodomain-interacting protein kinase 3 (Homo sapiens) (UniProt Q9H422); settings: at 1 µM
[11] = target: Homeodomain-interacting protein kinase 3 (Homo sapiens) (UniProt Q9H422); settings: at 10 µM
[12] = target: T2, Serine/threonine-protein kinase haspin (Homo sapiens) (UniProt Q8TF76); settings: at 1 µM
T2 sequence (whole entry): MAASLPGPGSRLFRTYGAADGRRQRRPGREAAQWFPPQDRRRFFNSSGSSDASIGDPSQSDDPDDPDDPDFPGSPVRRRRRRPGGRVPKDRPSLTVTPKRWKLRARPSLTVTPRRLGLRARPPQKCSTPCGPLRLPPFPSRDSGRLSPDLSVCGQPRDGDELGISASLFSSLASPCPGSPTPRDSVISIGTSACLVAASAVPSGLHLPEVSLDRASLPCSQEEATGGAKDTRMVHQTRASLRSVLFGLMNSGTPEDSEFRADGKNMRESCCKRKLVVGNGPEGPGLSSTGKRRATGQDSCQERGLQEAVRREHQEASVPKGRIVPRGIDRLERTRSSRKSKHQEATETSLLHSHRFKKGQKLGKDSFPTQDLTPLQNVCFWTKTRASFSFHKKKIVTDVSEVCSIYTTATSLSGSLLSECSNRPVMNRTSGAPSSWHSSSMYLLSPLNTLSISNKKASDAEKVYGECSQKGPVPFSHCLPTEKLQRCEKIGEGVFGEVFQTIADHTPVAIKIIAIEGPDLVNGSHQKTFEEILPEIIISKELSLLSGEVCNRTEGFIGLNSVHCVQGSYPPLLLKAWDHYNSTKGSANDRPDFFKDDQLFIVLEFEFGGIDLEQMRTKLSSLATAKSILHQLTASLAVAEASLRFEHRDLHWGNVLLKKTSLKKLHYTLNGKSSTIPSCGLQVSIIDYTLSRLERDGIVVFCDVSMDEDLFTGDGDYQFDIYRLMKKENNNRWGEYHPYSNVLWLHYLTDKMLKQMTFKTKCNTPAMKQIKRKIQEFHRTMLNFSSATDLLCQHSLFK

[13] = target: T2, Serine/threonine-protein kinase haspin (Homo sapiens); settings: at 10 µM
[14] = target: Tyrosine-protein kinase HCK (Homo sapiens) (UniProt P08631); settings: at 1 µM
[15] = target: Tyrosine-protein kinase HCK (Homo sapiens) (UniProt P08631); settings: at 10 µM
[16] = target: Tyrosine-protein kinase HCK (Homo sapiens) (UniProt P08631); settings: at 1 µM; remark: listed apart in the source
[17] = target: Tyrosine-protein kinase HCK (Homo sapiens) (UniProt P08631); settings: at 10 µM; remark: listed apart in the source
[18] = target: Insulin-like growth factor 1 receptor (Homo sapiens) (UniProt P08069); settings: at 1 µM
[19] = target: Insulin-like growth factor 1 receptor (Homo sapiens) (UniProt P08069); settings: at 10 µM
[20] = target: T3, Protein kinase C zeta type (Homo sapiens) (UniProt Q05513); settings: at 10 µM
T3 sequence (whole entry): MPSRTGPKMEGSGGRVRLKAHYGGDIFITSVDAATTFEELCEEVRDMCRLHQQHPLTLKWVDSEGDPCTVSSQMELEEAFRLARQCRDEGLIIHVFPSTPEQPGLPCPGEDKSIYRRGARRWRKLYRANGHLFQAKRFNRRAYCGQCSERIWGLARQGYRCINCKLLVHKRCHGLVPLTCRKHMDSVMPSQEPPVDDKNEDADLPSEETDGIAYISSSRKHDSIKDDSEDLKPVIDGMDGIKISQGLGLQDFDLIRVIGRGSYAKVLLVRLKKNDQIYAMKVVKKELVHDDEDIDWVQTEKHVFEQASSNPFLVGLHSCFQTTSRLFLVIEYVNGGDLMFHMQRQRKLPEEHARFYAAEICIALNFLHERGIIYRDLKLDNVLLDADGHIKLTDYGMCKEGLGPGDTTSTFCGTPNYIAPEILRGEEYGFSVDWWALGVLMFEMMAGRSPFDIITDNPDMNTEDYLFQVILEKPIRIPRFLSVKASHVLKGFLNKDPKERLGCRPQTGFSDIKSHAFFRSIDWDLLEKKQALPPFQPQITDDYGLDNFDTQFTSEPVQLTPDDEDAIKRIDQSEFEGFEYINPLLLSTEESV

Sequence of Glycogen synthase kinase-3 beta (Homo sapiens) (P49841 whole entry, looked up): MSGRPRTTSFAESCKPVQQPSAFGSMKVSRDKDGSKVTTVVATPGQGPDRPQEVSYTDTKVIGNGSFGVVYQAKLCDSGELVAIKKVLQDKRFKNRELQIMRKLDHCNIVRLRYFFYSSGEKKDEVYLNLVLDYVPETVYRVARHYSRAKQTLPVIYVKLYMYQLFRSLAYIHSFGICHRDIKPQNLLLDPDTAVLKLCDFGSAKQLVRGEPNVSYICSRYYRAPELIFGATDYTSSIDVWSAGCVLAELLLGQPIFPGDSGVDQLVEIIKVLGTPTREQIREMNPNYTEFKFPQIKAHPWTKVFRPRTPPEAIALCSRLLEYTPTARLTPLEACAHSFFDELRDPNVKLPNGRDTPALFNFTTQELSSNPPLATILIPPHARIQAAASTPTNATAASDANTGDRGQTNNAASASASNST
Sequence of Glycogen synthase kinase-3 alpha (Homo sapiens) (P49840 2-483 limits assumed): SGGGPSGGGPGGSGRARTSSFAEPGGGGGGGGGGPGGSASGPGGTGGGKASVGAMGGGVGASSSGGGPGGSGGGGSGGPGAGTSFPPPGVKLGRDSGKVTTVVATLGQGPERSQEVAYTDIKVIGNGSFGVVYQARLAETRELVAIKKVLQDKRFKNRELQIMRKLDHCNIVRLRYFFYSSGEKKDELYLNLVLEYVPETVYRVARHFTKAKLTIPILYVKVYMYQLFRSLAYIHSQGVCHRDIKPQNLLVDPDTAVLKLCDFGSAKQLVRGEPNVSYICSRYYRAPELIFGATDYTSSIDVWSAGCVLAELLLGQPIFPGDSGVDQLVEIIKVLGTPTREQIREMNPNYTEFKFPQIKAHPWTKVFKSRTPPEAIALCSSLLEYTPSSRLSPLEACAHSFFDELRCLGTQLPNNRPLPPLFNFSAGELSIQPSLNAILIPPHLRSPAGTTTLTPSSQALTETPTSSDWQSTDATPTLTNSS
Sequence of Homeodomain-interacting protein kinase 1 (Homo sapiens) (Q86Z02 whole entry, looked up): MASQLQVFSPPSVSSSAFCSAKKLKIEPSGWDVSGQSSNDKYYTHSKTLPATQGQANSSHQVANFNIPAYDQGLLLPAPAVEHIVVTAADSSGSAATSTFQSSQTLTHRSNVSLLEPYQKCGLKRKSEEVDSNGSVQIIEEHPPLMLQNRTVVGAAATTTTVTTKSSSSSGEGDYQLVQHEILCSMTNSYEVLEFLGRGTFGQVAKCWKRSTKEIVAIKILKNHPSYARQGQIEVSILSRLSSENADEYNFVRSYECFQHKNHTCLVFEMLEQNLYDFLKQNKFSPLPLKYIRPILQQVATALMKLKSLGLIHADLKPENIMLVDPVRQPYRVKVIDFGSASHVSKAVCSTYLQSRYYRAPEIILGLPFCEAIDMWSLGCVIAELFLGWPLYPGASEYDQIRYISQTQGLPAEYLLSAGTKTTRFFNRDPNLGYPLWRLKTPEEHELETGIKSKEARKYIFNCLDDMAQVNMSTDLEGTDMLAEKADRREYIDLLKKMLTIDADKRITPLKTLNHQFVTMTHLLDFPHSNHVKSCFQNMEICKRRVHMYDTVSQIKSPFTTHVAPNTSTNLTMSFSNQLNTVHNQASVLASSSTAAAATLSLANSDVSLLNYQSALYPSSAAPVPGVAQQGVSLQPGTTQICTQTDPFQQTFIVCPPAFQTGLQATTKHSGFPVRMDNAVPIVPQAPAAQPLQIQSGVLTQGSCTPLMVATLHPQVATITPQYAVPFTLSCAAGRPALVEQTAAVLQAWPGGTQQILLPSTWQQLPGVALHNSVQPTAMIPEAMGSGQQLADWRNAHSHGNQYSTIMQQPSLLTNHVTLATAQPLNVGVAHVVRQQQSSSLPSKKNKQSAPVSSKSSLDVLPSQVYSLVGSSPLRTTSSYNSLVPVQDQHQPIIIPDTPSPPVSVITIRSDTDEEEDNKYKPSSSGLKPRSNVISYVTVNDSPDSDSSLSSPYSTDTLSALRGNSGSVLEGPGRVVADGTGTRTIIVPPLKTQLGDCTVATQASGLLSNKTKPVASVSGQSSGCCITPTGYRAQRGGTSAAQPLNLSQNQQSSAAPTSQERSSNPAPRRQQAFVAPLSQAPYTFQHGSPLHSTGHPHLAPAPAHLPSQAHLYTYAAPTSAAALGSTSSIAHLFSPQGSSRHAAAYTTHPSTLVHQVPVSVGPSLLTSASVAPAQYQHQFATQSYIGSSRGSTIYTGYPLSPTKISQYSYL
Sequence of Homeodomain-interacting protein kinase 3 (Homo sapiens) (Q9H422 whole entry, looked up): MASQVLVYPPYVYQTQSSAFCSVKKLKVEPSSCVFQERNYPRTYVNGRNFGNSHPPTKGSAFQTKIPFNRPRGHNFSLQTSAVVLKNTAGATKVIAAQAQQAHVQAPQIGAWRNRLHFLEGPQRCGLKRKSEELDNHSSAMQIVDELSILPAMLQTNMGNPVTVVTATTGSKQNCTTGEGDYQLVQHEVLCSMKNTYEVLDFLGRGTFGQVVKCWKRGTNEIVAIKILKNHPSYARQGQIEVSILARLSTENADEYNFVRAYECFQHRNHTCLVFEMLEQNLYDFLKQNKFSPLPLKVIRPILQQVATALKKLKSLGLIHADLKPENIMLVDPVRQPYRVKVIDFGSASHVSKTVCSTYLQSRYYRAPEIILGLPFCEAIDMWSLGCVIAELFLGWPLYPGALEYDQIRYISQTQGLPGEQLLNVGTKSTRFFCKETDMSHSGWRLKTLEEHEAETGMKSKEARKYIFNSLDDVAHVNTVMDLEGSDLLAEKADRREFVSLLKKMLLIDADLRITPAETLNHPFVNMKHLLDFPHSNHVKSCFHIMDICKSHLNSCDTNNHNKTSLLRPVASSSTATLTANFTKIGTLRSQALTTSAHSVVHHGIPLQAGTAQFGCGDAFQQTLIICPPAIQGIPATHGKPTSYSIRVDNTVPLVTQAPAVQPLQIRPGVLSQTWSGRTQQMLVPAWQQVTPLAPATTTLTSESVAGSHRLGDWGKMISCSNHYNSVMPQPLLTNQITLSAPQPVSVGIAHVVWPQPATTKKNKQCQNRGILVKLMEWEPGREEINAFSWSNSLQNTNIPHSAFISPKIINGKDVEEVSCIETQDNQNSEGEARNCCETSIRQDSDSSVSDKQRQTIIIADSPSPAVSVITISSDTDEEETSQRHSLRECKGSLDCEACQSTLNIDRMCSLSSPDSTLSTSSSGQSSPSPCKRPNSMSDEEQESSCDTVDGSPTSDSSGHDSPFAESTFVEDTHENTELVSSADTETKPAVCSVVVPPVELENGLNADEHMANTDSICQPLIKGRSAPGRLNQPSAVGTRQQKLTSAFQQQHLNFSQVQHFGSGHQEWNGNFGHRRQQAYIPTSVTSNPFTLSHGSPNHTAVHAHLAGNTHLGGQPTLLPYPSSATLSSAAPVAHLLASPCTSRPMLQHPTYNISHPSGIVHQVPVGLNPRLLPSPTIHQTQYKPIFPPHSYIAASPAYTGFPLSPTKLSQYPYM
Sequence of Tyrosine-protein kinase HCK (Homo sapiens) (P08631 2-526 limits assumed): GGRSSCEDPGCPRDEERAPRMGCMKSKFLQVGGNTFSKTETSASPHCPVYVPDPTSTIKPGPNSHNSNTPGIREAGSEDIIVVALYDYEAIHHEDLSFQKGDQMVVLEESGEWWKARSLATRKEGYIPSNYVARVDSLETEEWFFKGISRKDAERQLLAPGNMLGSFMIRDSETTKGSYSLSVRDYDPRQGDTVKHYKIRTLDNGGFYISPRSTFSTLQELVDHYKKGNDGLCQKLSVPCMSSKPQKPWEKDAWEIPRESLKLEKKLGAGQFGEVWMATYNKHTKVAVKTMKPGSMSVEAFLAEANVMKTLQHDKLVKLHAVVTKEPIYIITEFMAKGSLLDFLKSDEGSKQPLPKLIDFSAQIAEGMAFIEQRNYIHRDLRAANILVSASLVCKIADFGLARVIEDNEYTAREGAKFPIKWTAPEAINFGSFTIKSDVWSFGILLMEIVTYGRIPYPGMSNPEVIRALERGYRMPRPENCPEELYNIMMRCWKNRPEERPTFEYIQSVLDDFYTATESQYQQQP
Sequence of Homeodomain-interacting protein kinase 2 (Homo sapiens) (Q9H2X6 whole entry, looked up): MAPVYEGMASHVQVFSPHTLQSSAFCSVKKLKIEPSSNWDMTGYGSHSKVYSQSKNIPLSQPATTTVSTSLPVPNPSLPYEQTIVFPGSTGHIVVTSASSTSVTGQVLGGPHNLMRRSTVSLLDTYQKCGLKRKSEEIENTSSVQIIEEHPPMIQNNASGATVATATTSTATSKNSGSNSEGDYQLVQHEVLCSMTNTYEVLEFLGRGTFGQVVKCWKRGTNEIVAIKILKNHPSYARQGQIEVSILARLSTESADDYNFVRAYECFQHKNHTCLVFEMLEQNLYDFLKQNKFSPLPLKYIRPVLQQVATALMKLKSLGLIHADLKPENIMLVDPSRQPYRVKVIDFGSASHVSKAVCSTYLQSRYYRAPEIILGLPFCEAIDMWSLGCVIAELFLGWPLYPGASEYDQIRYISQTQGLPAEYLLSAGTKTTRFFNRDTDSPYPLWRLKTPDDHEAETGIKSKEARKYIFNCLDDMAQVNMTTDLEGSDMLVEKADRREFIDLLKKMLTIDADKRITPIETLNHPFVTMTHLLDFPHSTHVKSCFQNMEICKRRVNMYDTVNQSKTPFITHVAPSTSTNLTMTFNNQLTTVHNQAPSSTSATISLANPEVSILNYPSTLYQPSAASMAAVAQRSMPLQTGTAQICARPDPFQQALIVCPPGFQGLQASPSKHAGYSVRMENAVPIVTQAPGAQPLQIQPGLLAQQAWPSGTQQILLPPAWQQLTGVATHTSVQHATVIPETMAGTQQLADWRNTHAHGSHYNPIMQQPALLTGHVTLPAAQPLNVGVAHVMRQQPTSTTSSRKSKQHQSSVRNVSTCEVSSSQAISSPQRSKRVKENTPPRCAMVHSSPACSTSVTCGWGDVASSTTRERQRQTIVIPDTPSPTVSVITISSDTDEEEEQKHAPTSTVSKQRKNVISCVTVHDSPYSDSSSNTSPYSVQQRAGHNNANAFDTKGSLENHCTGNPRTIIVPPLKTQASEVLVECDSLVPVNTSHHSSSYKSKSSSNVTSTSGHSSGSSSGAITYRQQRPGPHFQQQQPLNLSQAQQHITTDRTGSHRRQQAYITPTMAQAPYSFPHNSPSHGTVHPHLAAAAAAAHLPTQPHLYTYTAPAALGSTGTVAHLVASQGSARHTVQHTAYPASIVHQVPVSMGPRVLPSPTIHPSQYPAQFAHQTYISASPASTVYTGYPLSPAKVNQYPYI

| SMILES | residual activity [1] | residual activity [2] | residual activity [3] | residual activity [4] | residual activity [5] | residual activity [6] | residual activity [7] | residual activity [8] | residual activity [9] | residual activity [10] | residual activity [11] | residual activity [12] | residual activity [13] | residual activity [14] | residual activity [15] | residual activity [16] | residual activity [17] | residual activity [18] | residual activity [19] | residual activity [20] |
| --- | --- | --- | --- | --- | --- | --- | --- | --- | --- | --- | --- | --- | --- | --- | --- | --- | --- | --- | --- | --- |
| CCC(=O)Nc1ccc2ncnc(Nc3cccc(Br)c3)c2c1 | 86% | 125% | 142% | 108% | 96% | 98% | 105% | 104% | 103% | 92% | 99% | 109% | 62% | 82% | 45% | 86% | 66% | 132% | 116% | 119% |
| Cc1nc(-c2ccccc2)c(-c2ccncc2)o1 | 103% | 92% | 85% | 111% | 78% | 107% | 102% | 94% | 77% | 97% | 103% | 94% | 35% | 24% | 20% | 96% | 91% | 94% | 128% | 112% |
| O=C1NC(=O)c2c1c1c3ccccc3[nH]c1c1[nH]c3cc(Br)ccc3c21 | 79% | 92% | 30% | 103% | 57% | 102% | 96% | 101% | 85% | 92% | 89% | 99% | 72% | 69% | 56% | 97% | 78% | 87% | 91% | 88% |
| Oc1ccc(-c2nc(-c3ccc(F)cc3)c(-c3ccncc3)[nH]2)cc1 | 96% | 95% | 42% | 88% | 28% | 103% | 96% | 99% | 95% | 106% | 105% | 55% | 10% | 59% | 24% | 98% | 45% | 113% | 141% | 92% |
| COc1ccc(CNc2nc(N(CCO)CCO)nc3c2ncn3C(C)C)cc1 | 69% | 74% | 75% | 91% | 102% | 102% | 88% | 98% | 82% | 105% | 98% | 104% | 101% | 62% | 56% | 102% | 91% | 90% | 129% | 95% |
| NC(=O)c1ccc2[nH]c(-c3ccc(Oc4ccc(Cl)cc4)cc3)nc2c1 | 77% | 101% | 86% | 105% | 130% | 104% | 96% | 98% | 100% | 92% | 98% | 89% | 96% | 72% | 60% | 96% | 89% | 140% | 98% | 100% |
| Cc1nc2cc3nc(-c4cccs4)cnc3cc2n1C | 78% | 136% | 109% | 101% | 81% | 107% | 106% | 104% | 73% | 92% | 97% | 123% | 79% | 92% | 67% | 90% | 34% | 141% | 61% | 109% |
| O=Nc1c(-c2c(O)[nH]c3ccccc23)[nH]c2ccccc12 | 18% | 5% | 1% | 10% | 1% | 90% | 73% | 48% | 8% | 88% | 19% | 26% | 19% | 15% | 5% | 8% | 1% | 37% | 26% | 98% |
| O=[N+]([O-])c1ccc(-c2nc(-c3ccc(F)cc3)c(-c3ccncc3)[nH]2)cc1 | 92% | 99% | 84% | 73% | 83% | 111% |  | 107% | 100% | 110% | 109% | 86% | 77% | 77% | 29% | 97% | 97% | 114% | 141% | 103% |
| CC(C)n1cnc2/c(=N/c3cccc(Cl)c3)nc(NCCO)[nH]c21 | 20% | 98% | 69% | 122% | 88% | 98% | 73% | 89% | 56% |  | 83% | 80% | 58% | 41% | 13% | 57% | 13% | 103% | 105% | 102% |
| Cc1cncc2cccc(S(=O)(=O)N3CCCN(C(=O)CN)C[C@H]3C)c12 | 28% |  |  |  |  | 94% |  |  |  |  |  | 91% | 62% | 69% | 60% | 98% | 73% | 134% |  | 50% |
| COc1cc2ncnc(Nc3ccc(NC(=O)c4ccccc4)cc3)c2cc1OC | 95% |  |  | 97% | 104% | 102% | 97% | 99% | 87% | 101% | 90% | 92% | 59% | 69% | 20% | 100% | 60% |  | 135% | 103% |
| CC(=O)c1ccc(N2CCOCC2)cc1O | 90% |  |  | 101% | 109% | 97% | 104% | 100% | 94% | 95% | 98% | 78% | 39% | 84% | 74% | 97% | 107% | 148% |  | 106% |
| c1ccc2c(-c3ccncc3)c[nH]c2c1 | 79% |  | 135% | 94% | 88% | 95% | 98% | 100% | 85% | 95% | 91% | 48% | 8% | 68% | 65% | 104% | 89% |  |  | 84% |
| Cc1cccc(-c2[nH]c(C(C)(C)C)nc2-c2ccc3c(c2)OCO3)n1 | 97% |  |  | 104% | 93% | 93% | 102% | 97% | 96% |  |  | 92% | 75% | 94% | 79% | 102% | 99% |  |  |  |
